Out of some 190,000 compounds screened, about 3,100 (1.6%) were called active. The sample as a whole holds a higher share of actives than the screen did. Unmarked numbers belong to inactive results. Rule as the data show it: active = fold change above about 3.3; inconclusive = no clear call, values can overlap the other calls; inactive = below that.

A short description of this experiment: NF-kB upregulation, human neuronal cells – cell-based, HTS, primary screen (AID 1239). The note with it: NF-kB reporter expression, at 12.5 µM, active compounds read high.
Consider `NC(=O)COC(=O)/C=C/c1ccc2ccccc2n1`, for which the fold change is 0.97.

For `Cc1c(Br)ccc(NC(=O)COc2ccccc2C(N)=O)c1C`, the fold change is 1.08.

Consider `CC(=O)Nc1cc2ccc(OC(C)=O)cc2oc1=O`, for which the fold change was 1.34.

Consider `CC(C)C(=O)Nc1c(C(=O)c2ccc(F)cc2)oc2ccccc12`, for which the fold change is 0.89.

Turning to `COC(=O)Cc1ccc(Oc2ncc(C(F)(F)F)cc2Cl)cc1`, the fold change was 1.13.

As to `COCCNc1nc2nonc2nc1N1CCCC1c1nccs1` (centres undefined), the fold change was 1.05.

For the molecule `CCn1c(N)c(Br)c(=O)[nH]c1=O`, the fold change was 0.94.

In the case of `Cc1c(CN2CCCC(C(=O)c3cccc(Cl)c3)C2)c(=O)n(-c2ccccc2)n1C` (centres undefined), the fold change was 1.12.

For `O=C(NCc1ccccc1)C1=C[C@@H](c2ccc(C(F)(F)F)cc2)C[C@@H](OCc2ccc(CO)cc2)O1`, the fold change was 0.94.

On to `CCOc1ccc2nc(NCCNC(=O)C(C)(C)C)c(C)cc2c1`, for which the fold change is 1.12.

`Cc1nnc(SCC(=O)N2CCc3ccccc32)n1-c1ccccc1`: the fold change was 1.

Take `CC(=O)C1(C)N(O)C(C)(C)C(c2cccs2)=[N+]1[O-]` (centres undefined): the fold change was 0.95.

`COc1ccc(-c2noc(-c3cccc(OC)c3OC)n2)cc1OC`: the fold change was 3.86 (active).

Take `CN1CCN(c2ccc(NC(=O)c3ccc4c(c3)OCCO4)cc2Cl)CC1`: the fold change was 3.36 (active).

Turning to `CCCC(=O)Nc1ccc(C(=O)NCCCn2ccnc2)cc1`, the fold change is 1.01.

In the case of `COc1ccc(CN2CN(C3CCCC3)CSC2=S)cc1`, the fold change is 1.11.

For `CC(C)C(=O)Nc1ccc2oc(=O)ccc2c1`, the fold change is 1.14.

With `Cc1nonc1NC(=O)CSc1nc2ccccc2cc1C#N`, the fold change is 1.83.

Consider `O=C(CSc1nc2ccc(Nc3nc(N4CCOCC4)nc(N4CCOCC4)n3)cc2s1)NCc1ccco1`, for which the fold change was 1.02.

For the molecule `O=c1[nH]n(-c2ccc([N+](=O)[O-])cc2)c(=O)c2ccccc12`, the fold change is 1.

On to `O=C(O)c1ccccc1-c1ccccc1C(=O)NCc1cccnc1`, for which the fold change is 1.16.

With `Nc1ncc(-c2cc3ccccc3oc2=O)s1`, the fold change is 3.48 (active).

On to `COC(=O)c1sc2[nH]c(=S)n(N)c(=O)c2c1C`, for which the fold change is 1.19.

Take `CCOC(=O)c1c(N)nn(C(=O)c2ccccc2)c1-c1ccccc1`: the fold change is 1.07.

As to `Cc1ccc(Cc2nc(-c3cccc(C)c3)no2)cc1`, the fold change is 1.99.

On to `CC1CCN(S(=O)(=O)c2ccc3ncn(CC(=O)N(C)C4CCCCC4)c(=O)c3c2)CC1`, for which the fold change is 0.79.

Consider `Cc1ccccc1OCCC(=O)Nc1c(C)n(C)n(-c2ccccc2)c1=O`, for which the fold change was 0.99.

Consider `CC1=NCCN1S(=O)(=O)c1cccc([N+](=O)[O-])c1`, for which the fold change is 1.03.

As to `O=C(Cc1c[nH]c2ccccc12)OCCOC(=O)Cc1c[nH]c2ccccc12`, the fold change is 1.43.

As to `Oc1ccc(-c2csc(Nc3cccnc3)n2)cc1`, the fold change is 3.24.

`Fc1ccc2nc(Nc3nc4c(s3)CCCC4)sc2c1`: the fold change is 3.04.

On to `O=C(O)c1ccc(N=NN2CCOCC2)cc1`, for which the fold change is 1.3.

For `CN(C)c1ccnc2sc(C(=O)c3ccccc3)c(N)c12`, the fold change was 3.79 (active).

In the case of `CCc1nnc(NC(=O)CCCSc2nc3ccccc3[nH]2)s1`, the fold change is 1.01.

As to `O=C(Nc1ccc(Br)cn1)c1ccc([N+](=O)[O-])cc1Cl`, the fold change is 3.54 (active).

For the molecule `Clc1ccc(Nc2nc(-c3cccs3)cs2)nc1`, the fold change is 12.4 (active).

On to `O=C(Nc1ccc(F)cc1)N1CCN(c2ccc(F)cc2)CC1`, for which the fold change was 1.12.

Turning to `Clc1ccc(-c2csc(-c3ccncc3)n2)cc1`, the fold change is 1.8.

For the molecule `CC(NC(=O)Nc1ccc2c(c1)OCO2)c1ccncc1` (centres undefined), the fold change was 1.61.

As for `O=C(Nc1nc(-c2ccncc2)cs1)C1COc2ccccc2O1` (centres undefined), the fold change is 1.25.

On to `Cn1cc(/C=C/c2nc3ccccc3c(=O)n2-c2cccc([N+](=O)[O-])c2)c2ccccc21`, for which the fold change was 1.02.

For the molecule `CSc1ccc(/C=N\NC(=O)COc2ccc(Cl)cc2Br)cc1`, the fold change was 1.51.

Consider `Cc1ccc(C(=O)NN(CCC#N)C2=NS(=O)(=O)c3ccccc32)cc1`, for which the fold change is 1.06.

For `CSc1nc2c(c(=O)[nH]1)C(c1cccc(Cl)c1Cl)CC(=O)N2` (centres undefined), the fold change is 1.18.

On to `Cc1ccccc1N1C(=O)C(Oc2ccc(Cl)cc2)C1CNCC1CCCO1` (centres undefined), for which the fold change is 1.25.

With `Cc1ccc(Nc2nc(-c3ccc(O)cc3O)cs2)nc1`, the fold change is 5.35 (active).

As for `C=CCn1cc(-c2cccc(C(F)(F)F)c2)cc(C#N)c1=O`, the fold change was 1.06.

Regarding `COc1ccc(-c2nnc(SCC(=O)c3cccs3)o2)c(OC)c1`, the fold change was 5.16 (active).

For `CCc1ccc2c(c1)C1(NN=C(c3ccccc3)S1)C(=O)N2` (centres undefined), the fold change was 4.48 (active).

Turning to `N=C(N)SCc1cccc2ccccc12`, the fold change was 0.88.

On to `CC(C)c1ccc(C(=O)NCCCc2ccccc2)cc1`, for which the fold change is 4 (active).

For the molecule `O=C(O)CCCCc1nc2ccccc2s1`, the fold change was 1.24.

For the molecule `O=C(COC(=O)CNC(=O)c1ccccc1F)NCC(F)(F)F`, the fold change is 1.05.

As for `Cc1ccc(-c2nc3ccccc3[nH]2)cc1NC(=O)c1sc2ccccc2c1Cl`, the fold change is 0.76.

Regarding `Cc1ccc(-n2c(C)cc(C(=O)CSc3nnc4ccccn34)c2C)cc1`, the fold change is 3.7 (active).

For the molecule `Cc1cccc(-c2noc(-c3ccc(F)cc3)n2)c1`, the fold change was 8.41 (active).

For `COCCNC(=O)C(c1ccc(O)cc1)N(C(=O)CCC(=O)Nc1nccs1)c1ccc(C)cc1` (centres undefined), the fold change is 0.99.

As to `COc1ccc(C(=O)Nc2ccc(S(=O)(=O)NC(C)C)cc2)cc1`, the fold change is 1.12.

Take `COc1ccc(S(=O)(=O)N2CCOCC2)cc1NC(=O)CSc1ncnc2ccccc12`: the fold change was 1.56.

`Cc1ccn(-c2cccc(-n3ccc(C)n3)n2)n1`: the fold change was 3.56 (active).

Turning to `CC(=O)Nc1cccc(-c2cnc3ccccc3n2)c1`, the fold change was 2.74.

Turning to `Cc1ccc(-c2nc3ccccc3[nH]2)cc1N`, the fold change was 6.83 (active).

On to `CCc1cc2c(=O)c(-c3ccc(F)cc3)c(C(F)(F)F)oc2cc1OCC(=O)O`, for which the fold change is 1.1.

Regarding `Cc1ccc(NC(=O)c2cc(-c3ccc(C)o3)nc3ccccc23)nc1`, the fold change was 0.88.
